Assay results as given in PubChem BioAssay (NCI).
The panel holds about 83,000 compounds, 20% with a hit somewhere; the sample as a whole holds those more often.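 Cell lines were cultured in 96-well plates, exposed to a single compound concentration, and assessed for percent growth 48 hours later.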 A number with no mark means an inactive call. Activity calls are given as the source filed them. The calls were made as follows: active = growth percent below 10; inactive = the rest.

How the values were obtained:
Assay in all cases: NCI-60 one-dose screen, 48 h (100 = growth as untreated, 0 = no growth, -100 = all killed)
Conditions in all cases: 10 µM unless noted
[1] = system: SR leukemia
[2] = system: RPMI-8226 leukemia
[3] = system: OVCAR-8 ovarian
[4] = system: OVCAR-5 ovarian
[5] = system: OVCAR-4 ovarian
[6] = system: SK-OV-3 ovarian
[7] = system: IGROV1 ovarian
[8] = system: OVCAR-3 ovarian
[9] = system: HS 578T breast
[10] = system: NCI/ADR-RES ovarian

Compound	growth [1]	growth [2]	growth [3]	growth [4]	growth [5]	growth [6]	growth [7]	growth [8]	growth [9]	growth [10]
COc1cc2c(cc1OC)-c1ccc3cc4c(cc3c1N(CCN1CCCC1)C2)OCO4	1.64% (active)	-36.2% (active)	6.81% (active)	30%	33.8%	-13.5% (active)	4.12% (active)	15.3%	16.2%	60.7%
Fc1ccc(Nc2ccc3cc(OCCCN4CCOCC4)ccc3n2)cc1F	8.16% (active)	49.5%	66.8%	56.8%	49.4%	72.8%	72.8%	68.1%	40.6%	59.8%
Cc1nc(C)c(-c2nn3c(-c4cccc(F)c4)nnc3s2)s1	69.3%	96.2%	94.7%	112%	112%	104%	106%	113%	105%	91.3%
CCOC(=O)c1nnn(C(Cc2ccccc2Cl)C(=O)OCC)c1C (stereo not given)	93.7%	96.3%	96.7%	106%	104%	102%	112%	111%	94.3%	107%
COc1ccc(CN2C(=O)/C(=C\c3cc(OC)c(OC)c(OC)c3)c3ccccc32)cc1	-21.6% (active)	-31.1% (active)	-7.07% (active)	31%	23.3%	34%	-22.7% (active)	-63.2% (active)	47.7%	2.38% (active)
C[C@@H]1C(=O)N(C[C@H](Cc2ccccc2)NC(=O)OCc2ccccc2)[C@]1(Cc1ccccc1)C(=O)OC(C)(C)C	64.4%	41.3%	66.9%	91.5%	52.4%	70.2%	69.7%	70.3%	79.4%	63%
CCCCCCCC/C=C\CCCCCCCC(=O)Oc1cccc2cccnc12	45.9%	297%	89.7%	104%	128%	112%	85.4%	-2.34% (active)	138%	99.1%
Cc1ccc(/C(=N\N=C(N)N)c2ccccc2)cc1	10.8%	-7.92% (active)	22.4%	51.4%	15.8%	4.12% (active)	-0.836% (active)	-38.5% (active)	31.5%	15.5%
COc1ccc2cc(-c3ccc(C(=O)NN)c(C)n3)ccc2c1	78.4%	101%	102%	91.6%	90.8%	95.7%	101%	91.9%	99.4%	105%
N[C@@H]1CCC[C@H]1NCCCCN1C(=O)c2cccc3cccc(c23)C1=O	18.1%	77.7%	45%	80.9%	47.2%	96.9%	59.9%	69.9%	71.8%	82.4%
CN(C)c1ccc(/C=C2\C=C(c3ccccc3)N(CCc3ccccc3)C2=O)cc1	23.5%	93%	11.7%	98.7%	-11.6% (active)	60.9%	70.2%	62.3%	19.1%	48.6%
CCN(CC)CCCNC(=O)c1ccc(N)cc1	86.6%	105%	106%	97.1%	114%	112%	100%	111%	99.2%	102%
COc1cc2oc3cc(C)oc(=O)c3c2cc1OC	106%	87.2%	97.3%	83.1%	93.6%	103%	98.9%	110%	106%	89.1%
Cc1cc(-c2ccccc2)cc(SC#N)[n+]1[O-]	8.25% (active)	19.2%	31.7%	75.4%	41.2%	45.1%	35.3%	39.6%	80.1%	19.7%
O=C(Oc1ccc([N+](=O)[O-])cc1)c1ccc(CBr)cc1	74.7%	81.6%	96.2%	103%	111%	147%	90.7%	114%	96.7%	99.3%
COC(=O)CCCNC(=O)C(=O)c1c(O)c(O)c(C(C)C)c2cc(C)c(-c3c(C)cc4c(C(C)C)c(O)c(O)c(C(=O)C(=O)NCCCC(=O)OC)c4c3O)c(O)c12	-1.66% (active)	17.1%	-15.1% (active)	4.86% (active)	-3.33% (active)	-4.94% (active)	18.2%	4.88% (active)	12.2%	9.74% (active)
CSc1nc2sc3cc(Cl)ccc3n2c(=N)c1C#N	56.8%	83.5%	56.9%	107%	45.4%	72.4%	96.7%	101%	24.8%	58.4%
CC(=O)c1sc(-c2ccccc2)cc1N	88.4%	98.1%	92.8%	100%	94.2%	89.6%	105%	103%	89.1%	105%
O=C(Nc1cccc2[nH]c(C(F)(F)F)nc12)c1cc(Cl)ccc1Cl	25.3%	14.5%	26.5%	78.1%	23.2%	47.9%	35.8%	21.4%	53.9%	9.82% (active)
Oc1[nH]c2ccccc2c1/C=c1/cc2c(c(-c3ccc(F)cc3)n1)=Nc1ccccc1-2	10%	-40.5% (active)	-19.6% (active)	0.0696% (active)	-65.1% (active)	-7.93% (active)	-7.94% (active)	-77% (active)	-7.82% (active)	-18.7% (active)
CCN(CCO)CC(=O)c1cc(Cl)cc(Cl)c1Cl	95.4%	97.1%	103%	109%	115%	102%	109%	106%	101%	102%
C=CC(=O)N[C@@H](Cc1ccc(-c2cc(Cl)cc(Cl)c2)cc1)[C@@H](O)[C@H](O)C(=O)O	92.8%	105%	85.9%	86.8%	99.9%	91.6%	105%	114%	92.9%	95.6%
CC(C)(O)c1cccc(F)c1	96.9%	103%	107%	99.3%	112%	135%	104%	127%	103%	102%
CCOC(=O)c1nnn(-c2ccccc2)c1C1=CN(C)CCC1	88.8%	113%	102%	99.9%	99.9%	97.2%	104%	100%	91.9%	102%
Cc1nc(Nc2ccc(NC(=S)Nc3ccccc3)cc2)nc2nc(Nc3ccc(S(=O)(=O)O)cc3)[nH]c(=O)c12	47.5%	79.2%	49.8%	103%	113%	98.3%	72%	139%	111%	106%
Nc1ccc(CCCCc2ccccc2)c(Cl)c1	92.7%	85.4%	94%	96.7%	84.4%	98.7%	87.2%	94.3%	93.7%	104%
Cc1nc(Nc2ccc(NC(=S)Nc3ccccc3)cc2)nc2nc(SCc3ccccc3)[nH]c(=O)c12	61.8%	67%	82.4%	102%	106%	109%	65.7%	112%	105%	110%
